These results are taken from ChEMBL document CHEMBL4513216, “Probing the Open Global Health Chemical Diversity Library for Multistage-Active Starting Points for Next-Generation Antimalarials” (ACS Infect Dis, 2020).

About 8,600 (12%) of roughly 69,000 compounds showed an effect of 50% or more. Shown is part of a subset that was picked to be rich in strong results.

The experiment has as its system Plasmodium berghei. As to the kind of experiment: Screen against P. berghei liver stage (PbLuc), transformed with Luciferase, at 10uM. The experiment is classed as functional, HepG2. As to conditions: tested at 10 uM.
Regarding `Cc1cccc(C(=O)N2CC[C@@H]3CN(c4ncccn4)CCO[C@@H]3C2)c1`, the INHIBITION worked out at 4.27%.

`Cn1cc(CN(Cc2ccccc2)Cc2ccccn2)cn1`: the INHIBITION is 1.62%. The figure for `O=C(Nc1cnccn1)[C@@H]1C[C@H]2OCC[C@H]2N(c2ncc(F)cn2)C1` is 0.923%; for `CN1CCC/C1=N\S(=O)(=O)c1ccc(NC(=O)c2ccc(Cl)cc2)cc1` it is 15.6%. The figure for `CCn1cc(CN2C[C@@H]3CCCN3C[C@@H]2CCSC)cn1` is 24.4%; for `Cc1ccnc(C(NC(=O)c2ccc(O)nc2C)C2CC2)n1` (centres undefined) it is 2.65%; for `Cn1cnc2c1C(C(=O)N1CCCC1)N(CC1CC1)CC2` (centres undefined) it is 0.804%. Consider `CCn1cnnc1C1CCN(C(=O)c2cc3c(s2)CCOC3)CC1`, for which the INHIBITION is on record as -9.37%. On to `O=C(c1cccs1)N1CCc2c(nc(N3CCCC3)[nH]c2=O)C1`, for which the INHIBITION came to 34%.

On to `O=C(c1cc(Br)ccc1-n1cnnn1)N1CCCCC1`, for which the INHIBITION was determined as 24.2%. With `CC(=O)N1CCCN(C(C)c2ccc(Br)cc2)CC1` (centres undefined) the figure was -19.2%; with `CC1=C(C(N)=O)C(c2cn(C)nc2C)N2C(=O)CSC2=N1` (centres undefined), -20.5%. The figure for `CC(=O)N1CCC(NC(=O)c2ccccc2-n2cnnn2)CC1` is 35.9%.

With `O=C(NCc1nc(NC2CCCC2)c2cc(Cl)ccc2n1)c1ccoc1`, the INHIBITION amounted to 89%. Consider `CC(=O)N1CC2(CCN(C(=O)C3CC3)CC2)c2cc(C)ccc21`, for which the INHIBITION is 84.5%.

`CCn1nc(C)c2ncnc(N(C)Cc3ccco3)c21`: the INHIBITION is on record as 52.4%. `CC(C)C(C)(C#N)NC(=O)CN1CCC(c2ccnn2CCO)CC1` (centres undefined): the INHIBITION is recorded as -1.14%. With `O=C(c1cnc(C2CC2)nc1O)N1CCN(Cc2ccccc2F)CC1` the figure was -0.554%; with `COc1cccc(CN2CCc3nc(C(N)=O)sc3CC2)c1`, 2.41%; with `CC(C)CCN1CCc2[nH]nc(C(=O)N3CCCC3C)c2C1` (centres undefined), 2.58%. With `N#Cc1ccc(NCC(O)c2ccco2)c(C(F)(F)F)c1` (centres undefined) the figure was 25.7%; with `CN1CCN(CC2CC2)C(=O)C12CCN(C(=O)c1ccnnc1)CC2`, 5.63%; with `CCCc1nc(CN(CC)C(=O)c2ccc3[nH]cnc3c2)no1`, 30.1%. The figure for `CN1CCN(Cc2noc(CC3CCc4ccccc43)n2)CC1` (centres undefined) is 42.1%; for `Cc1cc(N2CCC(n3cc(CN4CCNCC4)nn3)CC2)ccn1` it is 49.9%; for `Cc1nc(C2CCNC2)nc2c1CCC(=O)N2C` (centres undefined) it is 17.265%.

With `O=C(c1cc2c(s1)CCOC2)N1CCCCC1Cn1cccn1` (centres undefined), the INHIBITION was -5.07%. The figure for `Cc1cccc(NC(=O)c2csc(NCC(C)C)n2)n1` is -27.5%. The figure for `Cc1cc(NC2CCC(=O)N(C)C2)n2nccc2n1` (centres undefined) is -41.8%; for `Cc1nc(C)n(CC2CCCN2Cc2nc(-c3ccco3)no2)n1` (centres undefined) it is 29.645%. `COc1cccc(CN(C)C(=O)CCC(=O)c2ccc(Cl)cc2)c1OC`: the INHIBITION stood at 40.1%. Regarding `c1csc(CN2CCC3(CC2)CCN(CC2CC2)CC3)n1`, the INHIBITION turned out to be 23.3%. The figure for `FC(F)(F)c1cc(C2CCNCC2)nc(-c2ccsc2)n1` is 1.62%; for `Cc1cccc2nc(C(=O)N3CCCC[C@]4(C)NC(=O)CC[C@H]34)cn12` it is 22%; for `CCN(CC)C(=O)[C@@H]1C[C@@H](NC(=O)c2ccoc2)CN1C` it is 6.88%. With `CCc1c(C)nc2cc(C3CCN(Cc4cccnc4)C3)nn2c1O` (centres undefined) the figure was -33.4%; with `CCCN1C(=O)c2ccccc2C1OC` (centres undefined), 28.7%; with `Cc1nn(C)c(N(C)C)c1CNCc1ccc(Cn2cncn2)cc1`, -56.7%. On to `N#Cc1cnc(NCc2ccc(C(=O)NC3CC3)cc2)c(Cl)c1`, for which the INHIBITION is reported as -32.9%. With `Cc1nc(C)n(CC2CCCN2CCOc2ccc(F)cc2)n1` (centres undefined) the figure was -32%; with `Cc1cc(C(=O)N2CCC(Nc3cccnc3)CC2)c(C)s1`, -19.5%; with `CC(=O)N1CCN(CCNS(=O)(=O)c2c(F)cccc2F)CC1`, 31.6%. With `CNc1ccc(CC2CCCN(C(=O)c3cnco3)C2)nn1` (centres undefined) the figure was 1.11%; with `CCN(C)c1ncnc2c1CCN(C(=O)COC)CC2`, -12.1%. The figure for `CCn1ncc(C(=O)NCc2ccc(C)c(OC)c2)c1C(F)(F)F` is 46.7%. With `O=C(CCCn1cncn1)NC1(c2ccc(Cl)cc2)CCC1`, the INHIBITION amounted to 61.3%. The figure for `Cc1ccc(CN(C)C(=O)CNC(=O)N2CCc3ccccc3C2)o1` is -1.45%; for `CO[C@H]1CNC[C@@H]1NC(=O)c1cc(C)nc2ccc(C)cc12` it is -100%; for `CC1=Nc2c(c(=O)[nH]n2C(C)C)C(c2ccc3nccnc3c2)S1` (centres undefined) it is 58.5%. The figure for `CCCOc1cccc(C(=O)Oc2cc(=O)n3cccc(C)c3n2)c1` is 22.6%; for `Cc1cc(-c2cnc(C)nc2CN(C)C(=O)c2ccccn2)on1` it is 18.3%; for `CCCC(C)CS(=O)(=O)NCc1cccnc1OC` (centres undefined) it is 1.94%. With `O=C(CNc1cccc(S(=O)(=O)C(F)F)c1)NCc1ccco1` the figure was 51.7%; with `CN(C)S(=O)(=O)N1C[C@@H]2C[C@H](C(=O)NCc3ccccc3)[C@H](C1)O2`, 21.5%; with `Cc1noc(C2CN(Cc3ccc4c(c3)CCO4)C2)n1`, -5.01%. For `O=C(NCc1cc[nH]n1)NCC(O)c1ccc(F)c(F)c1` (centres undefined), the INHIBITION stood at -48.4%. With `Cn1nc(CNC(=O)C2CCC2)cc1C1CC1` the figure was -34.5%. The figure for `CN(C)C(=O)N1CCc2c(CNc3ncccn3)cncc2C1` is 6.38%; for `O=c1[nH][nH]c2cn(-c3ccccc3)c(=O)n12` it is 63.7%. The figure for `Cc1nc(CCCNC(=O)C2CC(=O)N(C3CC3)C2)sc1C` (centres undefined) is 56.8%. Consider `c1cnc(N2CCC3(CCCN(Cc4ccncc4)C3)CC2)nc1`, for which the INHIBITION is reported as 82.3%. The figure for `CSc1ccc(CN(CCO)C(=O)CCOc2ccccc2)cc1` is 15.7%; for `CN(Cc1ccco1)Cc1cnc2n1CCN(c1ncccn1)CC2` it is 2.4%; for `Cc1cnn(C2CN(CC(O)c3ccc(F)cc3)C2)c1` (centres undefined) it is -30.1%. As for `CSc1cccc(CN(C)C(=O)c2cccc(C3CCCNC3)c2)c1` (centres undefined), the INHIBITION is listed as 60.4%.

On to `COc1cccc(CC(=O)N2CCCC(c3n[nH]c4nccnc34)C2)c1` (centres undefined), for which the INHIBITION was 2.71%. On to `CC(=O)N1C[C@H]2CC[C@@H](C1)N(S(=O)(=O)c1ccc(C#N)cc1Cl)C2`, for which the INHIBITION was found to be 38.3%. The figure for `Cc1cnn(CC(C)NCc2ccc(S(C)(=O)=O)cc2)c1` (centres undefined) is 56.3%.

On to `CSC(C)C(=O)NCc1ccnc(N2CCN(C)CC2)c1` (centres undefined), for which the INHIBITION is given as -11.98%. Turning to `CC(C)n1nc2c(cc1=O)CN(Cc1nc(-c3ccoc3)no1)CC2`, the INHIBITION was determined as 77.9%. With `CN(C)Cc1ccc(C(=O)N2CCCC(n3cccn3)C2)cc1` (centres undefined) the figure was 61.9%; with `Cc1n[nH]c(C)c1C1COCCN1c1ncnc2sccc12` (centres undefined), 71.4%. With `O=C(c1ccco1)N1CCCC2(CN(Cc3ccsc3)CCO2)C1` (centres undefined) the figure was 76.5%; with `CCOCC1CN(S(=O)(=O)C2CC2)Cc2ncn(CC3CC3)c21` (centres undefined), 7.53%.
